This is an account of results in PubChem BioAssay (NCI).

Among the test systems are SK-MEL-2 melanoma; EKVX NSCLC; UO-31 renal; TK-10 renal; ACHN renal; CAKI-1 renal; A498 renal; CCRF-CEM leukemia; MOLT-4 leukemia; SN12C renal.
Holding throughout (experiment): NCI-60 one-dose screen, 48 h (100 = growth as untreated, 0 = no growth, -100 = all killed)
Holding throughout (conditions): 10 µM unless noted

Compounds without any hit were thinned out: in the full panel of roughly 83,000, 20% have a hit.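 Note: values are percent growth. 100 is the growth of untreated cells, values between 100 and 0 indicate rising inhibition; between -100 and 0 indicates cell death.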 Values without a mark were called inactive. Active and inactive are the calls of the source. The calls were made as follows: active = growth percent below 10; inactive = the rest.

Regarding `O=c1[nH]ncc(Br)c1Br`, the growth in the assay on SK-MEL-2 melanoma is 45.1%; with EKVX NSCLC, 78.8%; with UO-31 renal it was 52%; in the assay on TK-10 renal, 65.8%; in the assay on ACHN renal, 87.3%; in the assay with CAKI-1 renal, 86.4%. Further, the growth was 108% in the assay with A498 renal, 27.6% in the assay on CCRF-CEM leukemia and 35.4% with MOLT-4 leukemia.

`COc1ccc(/C=C(\C#N)c2cc3ccccc3n2C(C)=O)cc1`: the growth with SK-MEL-2 melanoma was 83.3%; in the assay with EKVX NSCLC, 78%; in the assay on UO-31 renal, 88.1%; with TK-10 renal, 126%; with ACHN renal it was 102%; in the assay on CAKI-1 renal, 69.1%. In addition, the growth with A498 renal is 78.3%; in the assay with CCRF-CEM leukemia, 75.6%; in the assay on MOLT-4 leukemia it was 70%.

With `Cn1cc(-c2nc(-c3c[nH]c4ncccc34)cs2)c2cc(Cl)ccc21`, the growth in the assay on SK-MEL-2 melanoma was 60.4%; with EKVX NSCLC, 41.8%; in the assay with SN12C renal, 54%; in the assay with TK-10 renal it was 43.1%; in the assay with ACHN renal, 30%; in the assay on CAKI-1 renal it was 36.5%. Further, the figures for the growth with A498 renal, in the assay on CCRF-CEM leukemia and with MOLT-4 leukemia were 74.7%, 33.8% and 37.9%, respectively.

As to `CCCCCC1CCCCN1C(=O)OCC` (centres undefined), the growth is 94.9% with SK-MEL-2 melanoma; 124% in the assay on EKVX NSCLC; 102% in the assay on SN12C renal; 100% in the assay with TK-10 renal; 98.8% with ACHN renal; 99.4% in the assay with CAKI-1 renal. In addition, the growth in the assay with A498 renal was 91.4%; in the assay on CCRF-CEM leukemia it was 96.6%; in the assay with MOLT-4 leukemia, 79.9%.

With `COc1ccc(C2=NN(c3nc(-c4ccc(OC)cc4)c(C#N)c(=O)n3C)C(=O)CC2)cc1`, the growth is 98.4% in the assay on SK-MEL-2 melanoma; 107% in the assay on EKVX NSCLC; 85.9% in the assay with UO-31 renal; 107% in the assay on TK-10 renal; 101% in the assay with ACHN renal; 96% in the assay with CAKI-1 renal. The growth in the assay on A498 renal was 116%; in the assay with CCRF-CEM leukemia, 91%; with MOLT-4 leukemia it was 96.6%.

For the compound `O=C(N/N=C\c1c(O)ccc2ccccc12)C1CC1`, the growth with SK-MEL-2 melanoma was 35.1%; with EKVX NSCLC, 32.1%; in the assay with UO-31 renal it was 8.64% (active); in the assay with TK-10 renal it was 78.1%; in the assay on ACHN renal it was 23.6%; in the assay with CAKI-1 renal, 2.09% (active). Moreover, the growth was 102% in the assay on A498 renal, 11.9% in the assay on CCRF-CEM leukemia and 9.27% (active) in the assay with MOLT-4 leukemia.

Consider `COc1ccc(-c2n[nH]nc2-c2cc3ccccc3s2)cc1O`, for which the growth in the assay with SK-MEL-2 melanoma is 32.3%; in the assay on EKVX NSCLC it was 41.9%; in the assay with UO-31 renal it was 40.5%; with TK-10 renal, 57%; in the assay with ACHN renal, 44.4%; in the assay on CAKI-1 renal, 38.9%. Moreover, the results for the growth in the assay on A498 renal, in the assay on CCRF-CEM leukemia and with MOLT-4 leukemia were 1.86% (active), 16% and 15.1%, respectively.

For the compound `CC1(C)CC[C@]2(CO)CC[C@]3(C)C(=CC[C@@H]4[C@@]5(C)CC[C@H](NCO)C(C)(C)[C@@H]5CC[C@]43C)[C@@H]2C1`, the growth in the assay with SK-MEL-2 melanoma is -38% (active); with EKVX NSCLC it was 41%; in the assay on UO-31 renal it was -58.9% (active); with TK-10 renal it was 100%; in the assay on ACHN renal, -69.2% (active); in the assay on CAKI-1 renal it was -71.9% (active). Further, the growth in the assay on A498 renal is 84.2%; in the assay on CCRF-CEM leukemia, 0.708% (active); in the assay on MOLT-4 leukemia it was -19.7% (active).

For the compound `COc1ccc(-n2c(/C=C/c3ccc(O)c(OC)c3)cc(/C=C/c3ccc(O)c(OC)c3)nc2=O)cc1`, the growth in the assay on SK-MEL-2 melanoma is 84.9%; in the assay on EKVX NSCLC it was 56.7%; with UO-31 renal it was 47.8%; in the assay on TK-10 renal, 104%; in the assay with ACHN renal, 69.5%; with CAKI-1 renal, 87.4%. The growth is 113% in the assay on A498 renal and 15.2% in the assay with CCRF-CEM leukemia.

With `O=C(O)/C(=C/c1ccc(O)cc1)c1ccccc1`, the growth in the assay on SK-MEL-2 melanoma is 105%; with EKVX NSCLC, 105%; in the assay with UO-31 renal, 68.9%; with TK-10 renal, 98.3%; in the assay on ACHN renal, 101%; in the assay on CAKI-1 renal it was 104%. Further, the growth in the assay on A498 renal is 93.2%; in the assay on CCRF-CEM leukemia it was 94.5%; in the assay with MOLT-4 leukemia, 97.5%.

Turning to `CCNCCCn1c2c(c3ccc([N+](=O)[O-])cc3c1=O)C(=O)c1cc(OC)cnc1-2`, the growth in the assay on SK-MEL-2 melanoma is -27.8% (active); in the assay with EKVX NSCLC, 8.7% (active); in the assay on UO-31 renal it was -85.1% (active); in the assay on TK-10 renal it was -27.6% (active); with ACHN renal it was -61.1% (active); in the assay with CAKI-1 renal it was -58.5% (active). For the same compound, the growth in the assay with A498 renal is -89.2% (active); in the assay on CCRF-CEM leukemia, 3.93% (active); in the assay with MOLT-4 leukemia it was -4.26% (active).

On to `CCN1CCN(C(=O)[C@@]2(C)CC[C@]3(C)CC[C@]4(C)C(=CC(=O)[C@@H]5[C@@]6(C)CC[C@H](OC7C[C@@H](O)[C@@H](O)C(C)O7)C(C)(C)[C@@H]6CC[C@]54C)[C@@H]3C2)CC1` (some centres undefined), for which the growth with SK-MEL-2 melanoma was 105%; in the assay on EKVX NSCLC it was 80.4%; in the assay on UO-31 renal, -80.8% (active); in the assay with TK-10 renal it was 136%; in the assay with ACHN renal it was 79.5%; with CAKI-1 renal, 89.4%. The growth was 95.5% in the assay with A498 renal, 0.503% (active) in the assay with CCRF-CEM leukemia and 0.754% (active) in the assay with MOLT-4 leukemia.

For `C=C1C(=O)O[C@H]2[C@H]1CC/C(COC(=O)N[C@H](Cc1c[nH]c3ccccc13)C(=O)OC)=C\CC[C@@]1(C)O[C@@H]21`, the growth is 70.4% with SK-MEL-2 melanoma; 63.6% in the assay with EKVX NSCLC; 41.7% in the assay with SN12C renal; -4.81% (active) in the assay with UO-31 renal; 25.8% in the assay with TK-10 renal; -17.7% (active) with ACHN renal. Besides, the figures for the growth in the assay with A498 renal, in the assay with CCRF-CEM leukemia and in the assay with MOLT-4 leukemia were 83%, 2.23% (active) and 4.53% (active), respectively.

In the case of `N#CC1=C(N)Oc2ccc3ccccc3c2C1c1ccccc1` (centres undefined), the growth with SK-MEL-2 melanoma was 49.7%; with EKVX NSCLC it was 39%; with UO-31 renal, 44.9%; with TK-10 renal, 121%; with ACHN renal it was 37.3%; with CAKI-1 renal, 23.3%. Besides, the growth in the assay with A498 renal was 21.5%; in the assay with CCRF-CEM leukemia it was 20.7%; in the assay with MOLT-4 leukemia it was 32.6%.

Turning to `CCOc1ccc(NC(=O)c2ccoc2COc2ccccc2)cc1`, the growth in the assay on SK-MEL-2 melanoma is 106%; in the assay with EKVX NSCLC it was 96.1%; in the assay on UO-31 renal, 79.8%; with TK-10 renal, 101%; in the assay with ACHN renal, 106%; in the assay with CAKI-1 renal it was 95.7%. Also, the growth was 108% in the assay on A498 renal, 95% in the assay with CCRF-CEM leukemia and 97% in the assay on MOLT-4 leukemia.
